The values that follow come from paper doi:10.1101/2024.03.05.583629.

The target of one assay is pT7_6His-AlfaTag-HOXD13 (human, UniProt P35453 263-343). In words: PADIT-seq. The note with it: dsDNA, one strand shown.
In the next assay the target is pT7_6His-AlfaTag-ZIF268 (human, UniProt P18146 335-423). In words: PADIT-seq. Conditions: dsDNA, one strand shown.

pT7_6His-AlfaTag-HOXD13, sequence (P35453 263-343): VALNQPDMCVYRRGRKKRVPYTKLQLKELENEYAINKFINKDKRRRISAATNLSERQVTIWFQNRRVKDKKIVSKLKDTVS

With “CTCGAGGATATCAAGATCTGGCCTCGGCTTTTTAGTGGGAACCTCTAGCTAGCCGACTCACTATAGGGATAATCGCCCTGAGCAAAGACC”, the binding signal was 1.59 ± 0.0858 log2FC in the assay with pT7_6His-AlfaTag-HOXD13 and 0.00131 ± 0.0904 log2FC with pT7_6His-AlfaTag-ZIF268.

In the case of “CTCGAGGATATCAAGATCTGGCCTCGGCTTTTTACAGGGAACCTCTAGCTAGCCGACTCACTATAGGGATAATCGCCCTGAGCAAAGACC”, the binding signal amounted to 3.18 ± 0.0923 log2FC with pT7_6His-AlfaTag-HOXD13 and 0.066 ± 0.102 log2FC with pT7_6His-AlfaTag-ZIF268.

For “CTCGAGGATATCAAGATCTGGCCTCGGCGCGTGGATAGGAACCTCTAGCTAGCCGACTCACTATAGGGATAATCGCCCTGAGCAAAGACC”, the binding signal with pT7_6His-AlfaTag-HOXD13 was -0.997 ± 0.122 log2FC; with pT7_6His-AlfaTag-ZIF268, 0.0372 ± 0.0987 log2FC.

Regarding “CTCGAGGATATCAAGATCTGGCCTCGGCATTTTAATAGGAACCTCTAGCTAGCCGACTCACTATAGGGATAATCGCCCTGAGCAAAGACC”, the binding signal was 2.83 ± 0.073 log2FC with pT7_6His-AlfaTag-HOXD13 and 0.0148 ± 0.0814 log2FC with pT7_6His-AlfaTag-ZIF268.

Consider “CTCGAGGATATCAAGATCTGGCCTCGGCCATCCACGCGGAACCTCTAGCTAGCCGACTCACTATAGGGATAATCGCCCTGAGCAAAGACC”, for which the values for the binding signal in the assay with pT7_6His-AlfaTag-HOXD13 and in the assay with pT7_6His-AlfaTag-ZIF268 were -1.04 ± 0.111 log2FC and 0.00839 ± 0.0869 log2FC, respectively.

As to “CTCGAGGATATCAAGATCTGGCCTCGGCTTTTTAGAAGGAACCTCTAGCTAGCCGACTCACTATAGGGATAATCGCCCTGAGCAAAGACC”, the binding signal in the assay with pT7_6His-AlfaTag-HOXD13 was determined as 0.559 ± 0.108 log2FC; with pT7_6His-AlfaTag-ZIF268 it was 0.0735 ± 0.104 log2FC.

“CTCGAGGATATCAAGATCTGGCCTCGGCCTTTTAAAAGGAACCTCTAGCTAGCCGACTCACTATAGGGATAATCGCCCTGAGCAAAGACC”: the binding signal in the assay with pT7_6His-AlfaTag-HOXD13 is 2.5 ± 0.0673 log2FC; in the assay with pT7_6His-AlfaTag-ZIF268, 0.098 ± 0.0706 log2FC.

Regarding “CTCGAGGATATCAAGATCTGGCCTCGGCATCTTAAAAGGAACCTCTAGCTAGCCGACTCACTATAGGGATAATCGCCCTGAGCAAAGACC”, the binding signal with pT7_6His-AlfaTag-HOXD13 amounted to 1.62 ± 0.0869 log2FC; in the assay with pT7_6His-AlfaTag-ZIF268, 0.00209 ± 0.0901 log2FC.

With “CTCGAGGATATCAAGATCTGGCCTCGGCAGCGTAAAAGGAACCTCTAGCTAGCCGACTCACTATAGGGATAATCGCCCTGAGCAAAGACC”, the binding signal with pT7_6His-AlfaTag-HOXD13 came to 0.403 ± 0.0993 log2FC; with pT7_6His-AlfaTag-ZIF268, 0.0644 ± 0.094 log2FC.

“CTCGAGGATATCAAGATCTGGCCTCGGCACGCTAAAAGGAACCTCTAGCTAGCCGACTCACTATAGGGATAATCGCCCTGAGCAAAGACC”: the figures for the binding signal in the assay with pT7_6His-AlfaTag-HOXD13 and in the assay with pT7_6His-AlfaTag-ZIF268 were -0.127 ± 0.102 log2FC and 0.0119 ± 0.0913 log2FC, respectively.

For the sequence “CTCGAGGATATCAAGATCTGGCCTCGGCGCGACAGCGGGAACCTCTAGCTAGCCGACTCACTATAGGGATAATCGCCCTGAGCAAAGACC”, the binding signal with pT7_6His-AlfaTag-HOXD13 was -1.04 ± 0.131 log2FC; with pT7_6His-AlfaTag-ZIF268, 0.028 ± 0.102 log2FC.

Consider “CTCGAGGATATCAAGATCTGGCCTCGGCCGATGGGCGGGAACCTCTAGCTAGCCGACTCACTATAGGGATAATCGCCCTGAGCAAAGACC”, for which the binding signal was -1.02 ± 0.115 log2FC in the assay with pT7_6His-AlfaTag-HOXD13 and 0.00701 ± 0.0902 log2FC with pT7_6His-AlfaTag-ZIF268.

As for “CTCGAGGATATCAAGATCTGGCCTCGGCGCGTGGCATGGAACCTCTAGCTAGCCGACTCACTATAGGGATAATCGCCCTGAGCAAAGACC”, the binding signal with pT7_6His-AlfaTag-HOXD13 was -1.09 ± 0.127 log2FC; in the assay with pT7_6His-AlfaTag-ZIF268 it was 0.0324 ± 0.101 log2FC.

Regarding “CTCGAGGATATCAAGATCTGGCCTCGGCAAACTAAAAGGAACCTCTAGCTAGCCGACTCACTATAGGGATAATCGCCCTGAGCAAAGACC”, the binding signal was -0.484 ± 0.203 log2FC with pT7_6His-AlfaTag-HOXD13 and 0.0456 ± 0.191 log2FC with pT7_6His-AlfaTag-ZIF268.

With “CTCGAGGATATCAAGATCTGGCCTCGGCCGCCCACTTGGAACCTCTAGCTAGCCGACTCACTATAGGGATAATCGCCCTGAGCAAAGACC”, the figures for the binding signal with pT7_6His-AlfaTag-HOXD13 and with pT7_6His-AlfaTag-ZIF268 were -0.908 ± 0.133 log2FC and 0.543 ± 0.104 log2FC, respectively.

Take “CTCGAGGATATCAAGATCTGGCCTCGGCCTTTTAGGAGGAACCTCTAGCTAGCCGACTCACTATAGGGATAATCGCCCTGAGCAAAGACC”: the binding signal is 1.3 ± 0.0799 log2FC with pT7_6His-AlfaTag-HOXD13 and 0.0187 ± 0.0815 log2FC with pT7_6His-AlfaTag-ZIF268.

With “CTCGAGGATATCAAGATCTGGCCTCGGCCGCGACCGCGGAACCTCTAGCTAGCCGACTCACTATAGGGATAATCGCCCTGAGCAAAGACC”, the binding signal is -0.85 ± 0.123 log2FC in the assay with pT7_6His-AlfaTag-HOXD13 and 0.0618 ± 0.097 log2FC with pT7_6His-AlfaTag-ZIF268.

In the case of “CTCGAGGATATCAAGATCTGGCCTCGGCCGCCCATCCGGAACCTCTAGCTAGCCGACTCACTATAGGGATAATCGCCCTGAGCAAAGACC”, the results for the binding signal in the assay with pT7_6His-AlfaTag-HOXD13 and with pT7_6His-AlfaTag-ZIF268 were -1.06 ± 0.122 log2FC and 0.00306 ± 0.0965 log2FC, respectively.

Consider “CTCGAGGATATCAAGATCTGGCCTCGGCTCGGTAAAAGGAACCTCTAGCTAGCCGACTCACTATAGGGATAATCGCCCTGAGCAAAGACC”, for which the results for the binding signal with pT7_6His-AlfaTag-HOXD13 and with pT7_6His-AlfaTag-ZIF268 were 0.426 ± 0.0878 log2FC and 0.074 ± 0.0831 log2FC, respectively.

With “CTCGAGGATATCAAGATCTGGCCTCGGCTCTATAAAAGGAACCTCTAGCTAGCCGACTCACTATAGGGATAATCGCCCTGAGCAAAGACC”, the binding signal is 2.9 ± 0.0831 log2FC with pT7_6His-AlfaTag-HOXD13 and 0.0429 ± 0.0922 log2FC with pT7_6His-AlfaTag-ZIF268.

Take “CTCGAGGATATCAAGATCTGGCCTCGGCGGAGTAAAAGGAACCTCTAGCTAGCCGACTCACTATAGGGATAATCGCCCTGAGCAAAGACC”: the binding signal in the assay with pT7_6His-AlfaTag-HOXD13 is -0.327 ± 0.108 log2FC; in the assay with pT7_6His-AlfaTag-ZIF268 it was 0.0307 ± 0.0975 log2FC.

Consider “CTCGAGGATATCAAGATCTGGCCTCGGCAGTTGGGCGGGAACCTCTAGCTAGCCGACTCACTATAGGGATAATCGCCCTGAGCAAAGACC”, for which the binding signal was -0.843 ± 0.104 log2FC in the assay with pT7_6His-AlfaTag-HOXD13 and 0.102 ± 0.086 log2FC in the assay with pT7_6His-AlfaTag-ZIF268.

On to “CTCGAGGATATCAAGATCTGGCCTCGGCTCCCCACGCGGAACCTCTAGCTAGCCGACTCACTATAGGGATAATCGCCCTGAGCAAAGACC”, for which the results for the binding signal with pT7_6His-AlfaTag-HOXD13 and with pT7_6His-AlfaTag-ZIF268 were -0.217 ± 0.124 log2FC and 0.208 ± 0.106 log2FC, respectively.

As to “CTCGAGGATATCAAGATCTGGCCTCGGCATTTTAATCGGAACCTCTAGCTAGCCGACTCACTATAGGGATAATCGCCCTGAGCAAAGACC”, the figures for the binding signal with pT7_6His-AlfaTag-HOXD13 and with pT7_6His-AlfaTag-ZIF268 were 1.1 ± 0.0894 log2FC and 0.0175 ± 0.09 log2FC, respectively.
